For some assays here: Entries with a potency or affinity are not part of this list. Calls of active or inactive are those of the source. Unless noted, the rule behind the calls is not given here.
How the values were obtained:
[1] = antimalarial activity against Dd2 strain (AID 2302;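 active = growth inhibition above 50% at the single 2 µM test dose, taken to imply half-maximal potency below 2 µM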;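 note: 0% = DMSO untreated growth and 100% = chloroquine plus artemisinin killed control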); conditions: P. falciparum Dd2 in RBCs, LDH growth readout, 72 h; at 2 µM; active compounds read high
[2] = HepG2 cytotoxicity, primary screen, cytotoxicity control for P. falciparum antimalarial project, cell-based, ATP luminescence (AID 2303;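 active = inhibition above 50%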;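 note: 0% = DMSO wells and 100% = digitonin-killed cells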); conditions: HepG2 viability, 24-48 h, at 10 µM, active compounds read high
[3] = target: L-lactate dehydrogenase (Plasmodium falciparum (isolate CDC / Honduras)) (UniProt Q27743); assay: PfLDH activity inhibition – cell lysate, 3D7 strain, counter-screen for P. falciparum growth inhibition project (AID 2304);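 note: 0% = vehicle and 100% = reference inhibitor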; conditions: P. falciparum 3D7 crude extract, LDH APAD/NBT absorbance; at 2 µM; active compounds read high
[4] = inhibition of 3D7 malaria parasite growth – strain 3D7 (AID 2306);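 note: 0% = DMSO wells and 100% = chloroquine plus artemisinin control wells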; conditions: P. falciparum 3D7 erythrocytic growth, LDH absorbance, 72 h; at 2 µM; active compounds read high
[5] = target: Calcium-dependent protein kinase 1 (Plasmodium falciparum (isolate 3D7)) (UniProt P62344); assay: PfCDPK1 kinase inhibitors, biochemical, TCAMS library (AID 1159585; cut-off not given, nearly all actives have IC50 up to about 0.98 µM;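 note: inhibitors leave more ATP so luminescence rises with inhibition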); conditions: recombinant PfCDPK1, Kinase-Glo ATP depletion luminescence
[6] = target: Plasmodium falciparum protein kinase 6 (PK6, PF3D7_1337100) (UniProt Q8IDW1); assay: PfPK6 kinase inhibitors, biochemical, TCAMS library (AID 1159586); conditions: recombinant PfPK6, Kinase-Glo ATP depletion luminescence
[7] = target: Protein kinase 7 (PK7), Plasmodium falciparum 3D7 (PF3D7_0213400) (UniProt Q7YTF7); assay: inhibition of Plasmodium PK7 catalytic activity – biochemical, TCAMS antimalarial set, Kinase-Glo luminescence (AID 1159587); conditions: recombinant PfPK7, Kinase-Glo ATP depletion luminescence
[8] = target: Calcium-dependent protein kinase 4 (Plasmodium falciparum (isolate 3D7)) (UniProt Q8IBS5); assay: PfCDPK4 kinase inhibitors, biochemical, TCAMS library (AID 1159588; cut-off not given, nearly all actives have IC50 up to about 0.91 µM); conditions: recombinant PfCDPK4, Kinase-Glo ATP depletion luminescence
Sequence of Calcium-dependent protein kinase 4 (Plasmodium falciparum (isolate 3D7)) (Q8IBS5 whole entry, looked up): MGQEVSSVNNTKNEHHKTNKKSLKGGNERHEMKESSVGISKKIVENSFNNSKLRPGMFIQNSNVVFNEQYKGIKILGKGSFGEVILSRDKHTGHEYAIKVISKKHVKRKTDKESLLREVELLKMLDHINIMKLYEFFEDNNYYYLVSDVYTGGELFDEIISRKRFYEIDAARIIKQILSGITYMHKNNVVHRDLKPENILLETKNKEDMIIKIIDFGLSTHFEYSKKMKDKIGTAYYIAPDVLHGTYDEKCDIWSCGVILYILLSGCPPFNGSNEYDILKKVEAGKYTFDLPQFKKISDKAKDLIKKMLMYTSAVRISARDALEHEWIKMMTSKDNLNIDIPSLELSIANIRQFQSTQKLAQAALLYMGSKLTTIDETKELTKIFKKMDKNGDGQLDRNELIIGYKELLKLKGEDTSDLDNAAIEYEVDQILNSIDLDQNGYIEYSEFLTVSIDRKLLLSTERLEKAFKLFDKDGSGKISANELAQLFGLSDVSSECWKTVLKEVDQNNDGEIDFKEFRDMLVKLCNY

Sequence of L-lactate dehydrogenase (Plasmodium falciparum (isolate CDC / Honduras)) (Q27743 whole entry, looked up): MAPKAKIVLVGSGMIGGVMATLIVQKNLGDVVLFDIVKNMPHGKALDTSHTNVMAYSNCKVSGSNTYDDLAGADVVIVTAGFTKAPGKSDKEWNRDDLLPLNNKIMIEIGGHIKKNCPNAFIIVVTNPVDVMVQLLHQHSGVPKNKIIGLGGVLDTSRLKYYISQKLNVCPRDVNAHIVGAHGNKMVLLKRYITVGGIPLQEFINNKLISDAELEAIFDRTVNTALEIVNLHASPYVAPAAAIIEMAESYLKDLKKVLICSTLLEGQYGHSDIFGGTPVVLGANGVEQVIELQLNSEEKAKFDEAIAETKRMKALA
Sequence of Protein kinase 7 (PK7), Plasmodium falciparum 3D7 (PF3D7_0213400) (Q7YTF7 1-343): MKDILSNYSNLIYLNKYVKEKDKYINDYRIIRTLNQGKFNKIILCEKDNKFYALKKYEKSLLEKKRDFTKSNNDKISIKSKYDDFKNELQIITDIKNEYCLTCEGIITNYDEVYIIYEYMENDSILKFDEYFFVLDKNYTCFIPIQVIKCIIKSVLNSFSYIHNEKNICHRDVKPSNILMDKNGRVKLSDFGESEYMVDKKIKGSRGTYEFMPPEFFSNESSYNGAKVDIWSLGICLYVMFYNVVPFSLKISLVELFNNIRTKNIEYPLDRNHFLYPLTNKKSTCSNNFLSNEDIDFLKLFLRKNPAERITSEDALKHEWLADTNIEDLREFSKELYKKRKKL
Sequence of Calcium-dependent protein kinase 1 (Plasmodium falciparum (isolate 3D7)) (P62344 whole entry, looked up): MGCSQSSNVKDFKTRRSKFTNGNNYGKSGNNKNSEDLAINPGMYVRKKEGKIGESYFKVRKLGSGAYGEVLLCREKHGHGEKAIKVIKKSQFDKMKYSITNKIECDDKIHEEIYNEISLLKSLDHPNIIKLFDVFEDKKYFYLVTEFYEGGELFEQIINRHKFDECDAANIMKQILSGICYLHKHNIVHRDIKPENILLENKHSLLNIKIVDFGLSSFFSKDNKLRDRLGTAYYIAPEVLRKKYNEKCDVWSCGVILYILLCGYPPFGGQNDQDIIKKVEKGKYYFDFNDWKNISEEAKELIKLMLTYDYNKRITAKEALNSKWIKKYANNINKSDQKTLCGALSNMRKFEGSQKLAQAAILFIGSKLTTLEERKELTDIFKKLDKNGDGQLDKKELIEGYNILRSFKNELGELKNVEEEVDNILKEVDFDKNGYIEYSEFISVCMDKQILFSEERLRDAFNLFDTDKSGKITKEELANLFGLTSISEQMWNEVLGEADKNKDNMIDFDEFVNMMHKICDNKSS
Sequence of Plasmodium falciparum protein kinase 6 (PK6, PF3D7_1337100) (Q8IDW1 1-305): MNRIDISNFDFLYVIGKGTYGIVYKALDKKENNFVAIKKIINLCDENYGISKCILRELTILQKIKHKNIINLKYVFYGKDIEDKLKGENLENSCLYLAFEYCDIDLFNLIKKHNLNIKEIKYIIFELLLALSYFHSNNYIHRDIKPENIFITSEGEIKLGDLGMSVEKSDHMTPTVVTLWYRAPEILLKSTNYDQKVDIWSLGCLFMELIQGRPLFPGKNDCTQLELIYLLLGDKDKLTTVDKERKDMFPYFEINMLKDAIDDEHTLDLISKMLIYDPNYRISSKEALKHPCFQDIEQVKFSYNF

CCCc1cc(OCCCOc2ccccc2)ccc1OCCCON1C(N)=NC(N)=NC1(C)C
active: growth inhibition [1] 96% | inhibition [2] 68% | growth inhibition [4] 94%
inactive: inhibition [3] 6% | outcome [5] | outcome [6] | outcome [7] | outcome [8]

Cc1ccc(C)c2sc(N(CCCn3ccnc3)C(=O)c3ccco3)nc12
inactive: inhibition [2] 28% | inhibition [3] 0% | outcome [5] | outcome [6] | outcome [7] | outcome [8]
active: growth inhibition [1] 63% | growth inhibition [4] 96%

O=C(Nc1ccc2ccccc2c1)N(CCCn1ccnc1)Cc1csc(-c2ccc(CNCc3ccccc3)cc2)n1
active: growth inhibition [1] 53% | growth inhibition [4] 99%
inactive: inhibition [2] 10% | inhibition [3] 0% | outcome [5] | outcome [6] | outcome [7] | outcome [8]

CC(CCON1C(N)=NC(N)=NC1(C)C)c1ccc(Cl)cc1 (stereo not given)
active: growth inhibition [1] 97% | inhibition [2] 64% | growth inhibition [4] 93%
inactive: inhibition [3] -5% | outcome [5] | outcome [6] | outcome [7] | outcome [8]

COc1ccc(Cl)cc1N1CCN(CCCNC(=O)c2ccc(-c3nc4cc(Cl)c(F)cc4[nH]3)s2)CC1
inactive: inhibition [2] 12% | inhibition [3] 4% | outcome [5] | outcome [6] | outcome [7] | outcome [8]
active: growth inhibition [1] 98% | growth inhibition [4] 101%

O=C(c1cccs1)N1CCN(c2ccc([N+](=O)[O-])c(NC3CC3)c2)CC1
active: growth inhibition [1] 95% | growth inhibition [4] 100%
inactive: inhibition [2] -5% | inhibition [3] 2% | outcome [5] | outcome [6] | outcome [7] | outcome [8]

COc1c(C2CCN(CCCCNC(=O)c3cc(-c4ccc(Cl)cc4)sc3C)CC2)ccc2c1CCCC2
active: growth inhibition [1] 65% | inhibition [2] 61% | growth inhibition [4] 101%
inactive: inhibition [3] 2% | outcome [5] | outcome [6] | outcome [7] | outcome [8]

COc1nc2c(CCN3CCC(NCc4ccc5c(c4)NCCO5)CC3)c(Cl)cnc2cc1F
active: growth inhibition [1] 98% | growth inhibition [4] 102%
inactive: inhibition [2] 23% | inhibition [3] 1% | outcome [5] | outcome [6] | outcome [7] | outcome [8]

O=C(c1cccc(-c2noc(C(F)(F)F)n2)c1)N1CCN(c2ccncc2)CC1
inactive: inhibition [2] 14% | inhibition [3] 3% | outcome [5] | outcome [6] | outcome [7] | outcome [8]
active: growth inhibition [1] 56% | growth inhibition [4] 90%

CC(CN1CCN(C)CC1)C(=O)Nc1ccc(-c2ccc(-c3nc4ccccc4[nH]3)cc2)cc1 (stereo not given)
inactive: inhibition [2] 13% | inhibition [3] 4% | outcome [5] | outcome [6] | outcome [7] | outcome [8]
active: growth inhibition [1] 87% | growth inhibition [4] 92%

Cc1cc2c(cc1C(F)(F)F)N(C(=O)Nc1ccc(C(=O)NC3CCN(Cc4ccccc4)C3)cc1)CC2 (stereo not given)
active: growth inhibition [4] 100%
inactive: growth inhibition [1] 48% | inhibition [2] 19% | inhibition [3] -6% | outcome [5] | outcome [6] | outcome [7] | outcome [8]

CC1(C)[C@H]2CC[C@@H](CNc3nc(NCCc4cnc[nH]4)nc(NCc4cc(F)ccc4F)n3)[C@@H]1C2
active: growth inhibition [1] 91% | growth inhibition [4] 100%
inactive: inhibition [2] 0% | inhibition [3] 6% | outcome [5] | outcome [6] | outcome [7] | outcome [8]

C[C@H](O)[C@@](C)(CO)NCc1ccc2c3c(cccc13)-c1ccccc1-2
active: growth inhibition [1] 85% | inhibition [2] 81% | growth inhibition [4] 95%
inactive: inhibition [3] -2% | outcome [5] | outcome [6] | outcome [7] | outcome [8]

O=C(CSc1n[nH]c(-c2ccccc2Br)n1)c1c[nH]c2ccccc12
active: growth inhibition [1] 95% | growth inhibition [4] 100%
inactive: inhibition [2] 7% | inhibition [3] -6% | outcome [5] | outcome [6] | outcome [7] | outcome [8]

Cc1ccc(CN2CCCN(Cc3cccc(NC(=O)c4cc5ccccc5s4)c3)CC2)cc1
active: growth inhibition [4] 87%
inactive: growth inhibition [1] 28% | inhibition [2] 32% | inhibition [3] -3% | outcome [5] | outcome [6] | outcome [7] | outcome [8]

CC(=O)Nc1cc(C(=O)Nc2cccc(-c3cccc(-c4nc5ccc(C(F)(F)F)cc5[nH]4)c3)c2)ccc1C
inactive: growth inhibition [1] 43% | inhibition [3] -4% | outcome [5] | outcome [6] | outcome [7] | outcome [8]
active: inhibition [2] 56% | growth inhibition [4] 97%

COc1ccc(CCN(C)CCCCc2ccc(NC(=O)c3cccc4c(=O)c5cc(F)ccc5sc34)cc2)cc1OC
inactive: growth inhibition [1] 49% | inhibition [3] 0% | outcome [5] | outcome [6] | outcome [7] | outcome [8]
active: inhibition [2] 98% | growth inhibition [4] 96%

COc1ccc(NC(=O)Nc2ccc(-c3ccc(-c4nc5c(C)cccc5[nH]4)s3)cc2)cc1
inactive: inhibition [3] 3% | outcome [5] | outcome [6] | outcome [7] | outcome [8]
active: growth inhibition [1] 96% | inhibition [2] 74% | growth inhibition [4] 100%

Cc1c(CNCCCNc2nc3cscc3[nH]2)sc(C(F)F)c1Br
active: growth inhibition [4] 99%
inactive: growth inhibition [1] 11% | inhibition [2] 1% | inhibition [3] 1% | outcome [5] | outcome [6] | outcome [7] | outcome [8]

C[C@@H]([C@@H](CCCCc1ccccc1)C(=O)N[C@H](C(=O)Nc1cccnc1)C(C)(C)C)N(O)C=O
inactive: inhibition [2] 0% | inhibition [3] 0% | outcome [5] | outcome [6] | outcome [7] | outcome [8]
active: growth inhibition [1] 98% | growth inhibition [4] 98%

CCCCN1CC[C@@H](CCC(O)c2ccnc3ccc(OCCC(C)C)cc23)[C@@H](CC)C1 (stereo not given in full)
inactive: inhibition [2] 22% | inhibition [3] 2% | outcome [5] | outcome [6] | outcome [7] | outcome [8]
active: growth inhibition [1] 90% | growth inhibition [4] 94%

Cc1nc(-c2cccc(NCc3ccccc3)c2)[nH]c1C
inactive: growth inhibition [1] 48% | inhibition [2] 16% | inhibition [3] 1% | outcome [5] | outcome [6] | outcome [7] | outcome [8]
active: growth inhibition [4] 101%

CC(C)CCN1CCCN(Cc2cccc(NC(=O)c3ccc(Cl)c(Cl)c3)c2)CC1
active: growth inhibition [4] 92%
inactive: growth inhibition [1] 13% | inhibition [2] 35% | inhibition [3] -1% | outcome [5] | outcome [6] | outcome [7] | outcome [8]

Cc1ccccc1CCNC(=O)c1cnc(N2CCN(c3ccncc3)CC2)c(Cl)c1
active: growth inhibition [1] 95% | growth inhibition [4] 100%
inactive: inhibition [2] 36% | inhibition [3] -2% | outcome [5] | outcome [6] | outcome [7] | outcome [8]

CS(=O)(=O)NCCCNCc1cccc(-c2ccc(-c3nc4ccc(C(F)(F)F)cc4[nH]3)s2)c1
inactive: inhibition [2] 11% | inhibition [3] -8% | outcome [5] | outcome [6] | outcome [7] | outcome [8]
active: growth inhibition [1] 51% | growth inhibition [4] 100%

Cc1nc(C)c(CC(=O)Nc2ccc(-c3ccc(-c4nc5ccc(C(F)(F)F)cc5[nH]4)s3)cc2)s1
active: inhibition [2] 57% | growth inhibition [4] 90%
inactive: growth inhibition [1] 29% | inhibition [3] -8% | outcome [5] | outcome [6] | outcome [7] | outcome [8]

CCOc1ncccc1CN1CCC(N2CCc3cc(NC(=O)c4cc(C)on4)ccc32)C1 (stereo not given)
active: growth inhibition [1] 96% | growth inhibition [4] 89%
inactive: inhibition [2] -3% | inhibition [3] -1% | outcome [5] | outcome [6] | outcome [7] | outcome [8]

Cc1ccc(S(=O)(=O)N(CCCNCc2cccc(O)c2)c2ccccc2)cc1
inactive: inhibition [2] 6% | inhibition [3] 2% | outcome [5] | outcome [6] | outcome [7] | outcome [8]
active: growth inhibition [1] 94% | growth inhibition [4] 95%

COc1ccc(N2CCc3c(-c4cccc5cnccc45)cc(C)nc32)c(C)c1
active: growth inhibition [4] 96%
inactive: growth inhibition [1] -12% | inhibition [2] 20% | inhibition [3] 0% | outcome [5] | outcome [6] | outcome [7] | outcome [8]

Fc1ccc2nccc(NN=CC=Cc3ccccc3)c2c1
active: growth inhibition [1] 77% | growth inhibition [4] 96%
inactive: inhibition [2] 29% | inhibition [3] -2% | outcome [5] | outcome [6] | outcome [7] | outcome [8]

Cc1[nH]c(-c2ccc(F)cc2)cc1C(=O)NC1CCN(Cc2ccccc2)CC1
inactive: growth inhibition [1] 9% | inhibition [2] 6% | inhibition [3] -2% | outcome [5] | outcome [6] | outcome [7] | outcome [8]
active: growth inhibition [4] 84%

Cc1[nH]c(C)c(-c2ccc(OCc3cc(F)cc(F)c3)nc2)c(=O)c1Cl
active: growth inhibition [1] 97% | growth inhibition [4] 97%
inactive: inhibition [2] 20% | inhibition [3] -6% | outcome [5] | outcome [6] | outcome [7] | outcome [8]

COc1ccc(-c2ccc(NC(=O)c3ccc(C#N)cc3)cc2)cc1CN(C)CCN(C)C
inactive: inhibition [2] 28% | inhibition [3] 2% | outcome [5] | outcome [6] | outcome [7] | outcome [8]
active: growth inhibition [1] 58% | growth inhibition [4] 96%

COc1ccc(-n2nc(C(=O)NCCC3=CCCCC3)c3ccccc3c2=O)cc1
active: growth inhibition [1] 59% | growth inhibition [4] 94%
inactive: inhibition [2] 0% | inhibition [3] -4% | outcome [5] | outcome [6] | outcome [7] | outcome [8]

O=C(Nc1ccc2c(c1)OCO2)c1cc(-c2cccnc2)nc2ccc(Cl)cc12
inactive: growth inhibition [1] 41% | inhibition [2] 9% | inhibition [3] -3% | outcome [5] | outcome [6] | outcome [7] | outcome [8]
active: growth inhibition [4] 89%

COc1ccc(CNCc2cccc(-c3cccc(-c4nc5ccc(C(F)(F)F)cc5[nH]4)c3)c2)cc1
active: growth inhibition [1] 91% | growth inhibition [4] 100%
inactive: inhibition [2] 40% | inhibition [3] 4% | outcome [5] | outcome [6] | outcome [7] | outcome [8]

COc1ccc(-c2cnc3[nH]cc(-c4ccc(C(=O)O)c(C)c4)c3c2)cn1
inactive: inhibition [2] 23% | inhibition [3] -5% | outcome [5] | outcome [6] | outcome [7] | outcome [8]
active: growth inhibition [1] 99% | growth inhibition [4] 99%

COc1ccccc1-c1[nH]c2ccccc2c1CN1CCC(c2c(C)cccc2C)CC1
inactive: growth inhibition [1] 13% | inhibition [2] 49% | inhibition [3] 3% | outcome [5] | outcome [6] | outcome [7] | outcome [8]
active: growth inhibition [4] 96%

CC(=NNC(=S)NCCc1ccccc1)c1ccccn1
inactive: inhibition [3] 8% | outcome [5] | outcome [6] | outcome [7] | outcome [8]
active: growth inhibition [1] 99% | inhibition [2] 73% | growth inhibition [4] 100%

O=C(Nc1cccc(-c2ccc(-c3nc4ccc(C(F)(F)F)cc4[nH]3)s2)c1)c1ccncc1
inactive: growth inhibition [1] 46% | inhibition [3] -13% | outcome [5] | outcome [6] | outcome [7] | outcome [8]
active: inhibition [2] 79% | growth inhibition [4] 99%

From PubChem BioAssay
